According to publication PMC11995724, “Antibiotic target discovery by integrated phenotypic and activity-based profiling of electrophilic fragments” (Cell chemical biology, 2025):
The whole screen tested about 3,200 compounds, of which about 110 (3.4%) showed an effect of 50% or more. This is one part of a sample in which strong results are shown more often than they occur.

test system: T1, V. cholerae SAD30; parameters: species or system S. aureus MSSA476 (TSB) or V. cholerae SAD30 (LB); 384-well bacterial growth screen at 25 uM, OD600 relative to DMSO control; details: relative growth, OD600, LB; 25 µM; inhibitor
T1 construct: SAD30

In order of rising “% of control remaining” value:
1. CS(=O)(=O)N1CCc2cc(C(=O)CCl)ccc21 [10-B19, 2-chloro-1-(1-methanesulfonyl-2,3-dihydro-1H-indol-5-yl)ethan-1-one]  18.0791%
2. CS(=O)(=O)N1CCCc2cc(C(=O)CCl)ccc21 [10-H19, 2-chloro-1-(1-methanesulfonyl-1,2,3,4-tetrahydroquinolin-6-yl)ethan-1-one]  22.9106%
3. COc1cc([N+](=O)[O-])ccc1N1C(=O)C=CC1=O [10-H13, 1-(2-methoxy-4-nitrophenyl)-2,5-dihydro-1H-pyrrole-2,5-dione]  24.625%
4. Cc1ccc(N2C(=O)C=CC2=O)c([N+](=O)[O-])c1 [10-N13, 1-(4-methyl-2-nitrophenyl)-2,5-dihydro-1H-pyrrole-2,5-dione]  27.1186%
5. O=CN1CCc2cc(C(=O)CCl)ccc21 [10-K20, 5-(2-chloroacetyl)-2,3-dihydro-1H-indole-1-carbaldehyde]  27.1186%
6. O=C(CCl)c1cc2c3c(c1)CC(=O)N3CCC2 [10-G16, 6-(2-chloroacetyl)-1-azatricyclo[6.3.1.0,4,12]dodeca-4(12),5,7-trien-2-one]  27.7421%
7. CCS(=O)(=O)N1CCc2cc(C(=O)CCl)ccc21 [10-E18, 2-chloro-1-[1-(ethanesulfonyl)-2,3-dihydro-1H-indol-5-yl]ethan-1-one]  27.8979%
8. COc1ccc(N2C(=O)C=CC2=O)c([N+](=O)[O-])c1 [10-L11, 1-(4-methoxy-2-nitrophenyl)-2,5-dihydro-1H-pyrrole-2,5-dione]  30.3916%
9. COc1ccc([N+](=O)[O-])cc1N1C(=O)C=CC1=O [10-P13, 1-(2-methoxy-5-nitrophenyl)-2,5-dihydro-1H-pyrrole-2,5-dione]  32.7294%
10. CN1C(=O)Cc2cc(C(=O)CCl)ccc21 [10-G07, 5-(2-chloroacetyl)-1-methyl-2,3-dihydro-1H-indol-2-one]  54.3931%
11. O=C(CCl)N(Cc1ccc(Cl)cc1)C12CC3CC(CC(C3)C1)C2 [4-H07, N-(adamantan-1-yl)-2-chloro-N-[(4-chlorophenyl)methyl]acetamide]  55.3806%
12. N#CC(=Cc1ccc(Cl)cc1Cl)C(=O)Nc1nccs1 [9-H19, 2-cyano-3-(2,4-dichlorophenyl)-N-(1,3-thiazol-2-yl)prop-2-enamide]  79.4697%
13. CC(Cl)C(=O)N(C)CCn1c(=O)oc2ccccc21 (stereo not shown) [7-H15, 2-chloro-N-methyl-N-[2-(2-oxo-2,3-dihydro-1,3-benzoxazol-3-yl)ethyl]propanamide]  82.4715%
14. CC(=O)N1c2ccc(C(=O)CCl)cc2CC1C (stereo not shown) [10-I20, 1-(1-acetyl-2-methyl-2,3-dihydro-1H-indol-5-yl)-2-chloroethan-1-one]  84.473%
15. CC(Cl)C(=O)Nc1nc(-c2ccccc2)cs1 (stereo not shown) [6-L10, 2-chloro-N-(4-phenyl-1,3-thiazol-2-yl)propanamide]  85.6953%
16. C=CC(=O)Nc1ccnn1Cc1cccc(Cl)c1 [1-N14, N-{1-[(3-chlorophenyl)methyl]-1H-pyrazol-5-yl}prop-2-enamide]  86.3592%
17. CC(C#N)CSc1ccccc1NC(=O)CCl (stereo not shown) [6-K16, 2-chloro-N-{2-[(2-cyano-2-methylethyl)sulfanyl]phenyl}acetamide]  86.757%
18. CC1Cc2cc(C(=O)CCl)ccc2N1S(C)(=O)=O (stereo not shown) [10-A04, 2-chloro-1-(1-methanesulfonyl-2-methyl-2,3-dihydro-1H-indol-5-yl)ethan-1-one]  89.6162%
19. C=CC(=O)NCC1CNC(=O)c2ccccc21 (stereo not shown) [2-F17, N-[(1-oxo-1,2,3,4-tetrahydroisoquinolin-4-yl)methyl]prop-2-enamide]  90.0415%
20. C=CC(=O)N(CC)CC(=O)N1CC(C)(C)C1c1nccn1C (stereo not shown) [2-J16, N-{2-[3,3-dimethyl-2-(1-methyl-1H-imidazol-2-yl)azetidin-1-yl]-2-oxoethyl}-N-ethylprop-2-enamide]  90.3503%
21. COc1ccc(NC(=O)C(C)Cl)c([N+](=O)[O-])c1 (stereo not shown) [6-B08, 2-chloro-N-(4-methoxy-2-nitrophenyl)propanamide]  90.3972%
22. Cc1nn(CCC(=O)N2CCSSCC2)c(C)c1[N+](=O)[O-] [10-J05, 3-(3,5-dimethyl-4-nitro-1H-pyrazol-1-yl)-1-(1,2,5-dithiazepan-5-yl)propan-1-one]  92.1099%
23. C=CC(=O)N1CCOCC1c1cc(F)cc(F)c1 (stereo not shown) [2-O16, 1-[3-(3,5-difluorophenyl)morpholin-4-yl]prop-2-en-1-one]  92.203%
24. COc1ccc([N+](=O)[O-])cc1NC(=O)C(C)Cl (stereo not shown) [5-N14, 2-chloro-N-(2-methoxy-5-nitrophenyl)propanamide]  92.6342%
25. N#Cc1ccc2c(c1)CCN2C(=O)CCl [5-N09, 1-(2-chloroacetyl)-2,3-dihydro-1H-indole-5-carbonitrile]  93.4748%
26. COc1cc([N+](=O)[O-])ccc1NC(=O)C(C)Cl (stereo not shown) [4-K12, 2-chloro-N-(2-methoxy-4-nitrophenyl)propanamide]  93.5087%
27. Cc1ccc(NC(=O)N2CCSSCC2)c(C)c1 [10-F11, N-(2,4-dimethylphenyl)-1,2,5-dithiazepane-5-carboxamide]  95.0711%
28. C=CC(=O)N1CCC(n2ncc3ccccc32)CC1 [1-K22, 1-[4-(1H-indazol-1-yl)piperidin-1-yl]prop-2-en-1-one]  95.6652%
29. C=CC(=O)N1CCC(C(=O)N[C@H]2CCC[C@H]2O)CC1 [2-K04, N-[(1S,2R)-2-hydroxycyclopentyl]-1-(prop-2-enoyl)piperidine-4-carboxamide]  95.9085%
30. O=C(CCl)c1ccc2c(c1)CCN(C(=O)C(F)(F)F)C2 [10-E09, 1-[6-(2-chloroacetyl)-1,2,3,4-tetrahydroisoquinolin-2-yl]-2,2,2-trifluoroethan-1-one]  98.6558%
31. N#CC(=Cc1ccsc1)C(=O)Nc1ccccc1Cl [9-O05, N-(2-chlorophenyl)-2-cyano-3-(thiophen-3-yl)prop-2-enamide]  98.9123%
32. CC(=O)N1CCc2cc(C(=O)C(C)Cl)ccc21 (stereo not shown) [10-L22, 1-(1-acetyl-2,3-dihydro-1H-indol-5-yl)-2-chloropropan-1-one]  100.214%
33. COc1cc([N+](=O)[O-])ccc1NC(=O)CCl [4-O07, 2-chloro-N-(2-methoxy-4-nitrophenyl)acetamide]  100.582%
34. C=CC(=O)N1CCC(C(=O)N[C@]2(C(=O)OC)CC[C@@H](C)CC2)CC1 [3-E17, methyl (1r,4r)-4-methyl-1-[1-(prop-2-enoyl)piperidine-4-amido]cyclohexane-1-carboxylate]  101.088%
35. CCOC(=O)c1c(NC(=O)CCl)sc(C)c1C [4-O15, ethyl 2-(2-chloroacetamido)-4,5-dimethylthiophene-3-carboxylate]  102.998%
36. O=C(CCl)NCCS(=O)(=O)N1CCc2ccccc21 [6-H04, 2-chloro-N-[2-(2,3-dihydro-1H-indole-1-sulfonyl)ethyl]acetamide]  103.138%
37. CC(Cl)C(=O)NC(=O)Nc1ccccc1 (stereo not shown) [5-I21, 3-(2-chloropropanoyl)-1-phenylurea]  104.066%
38. Cc1ccc(NC(=O)CCl)c([N+](=O)[O-])c1 [4-A07, 2-chloro-N-(4-methyl-2-nitrophenyl)acetamide]  105.068%
39. CSc1cccc(-n2c(C)cc(C(=O)CCl)c2C)c1 [10-J16, 2-chloro-1-{2,5-dimethyl-1-[3-(methylsulfanyl)phenyl]-1H-pyrrol-3-yl}ethan-1-one]  105.825%
40. CCN(CC)S(=O)(=O)c1cccc(NC(=O)CCl)c1 [4-M07, 2-chloro-N-[3-(diethylsulfamoyl)phenyl]acetamide]  105.931%
41. COc1ccc(NC(=O)CCl)c([N+](=O)[O-])c1 [4-I21, 2-chloro-N-(4-methoxy-2-nitrophenyl)acetamide]  107.311%
42. Cc1ccc(NC(=O)C(C)Cl)cc1S(=O)(=O)N1CCOCC1 (stereo not shown) [5-D22, 2-chloro-N-[4-methyl-3-(morpholine-4-sulfonyl)phenyl]propanamide]  107.429%
43. O=C(CCl)c1c[nH]c(C(=O)N2CCCC2)c1 [10-A16, 2-chloro-1-[5-(pyrrolidine-1-carbonyl)-1H-pyrrol-3-yl]ethan-1-one]  108.475%
44. COc1ccc([N+](=O)[O-])cc1NC(=O)CCl [4-P17, 2-chloro-N-(2-methoxy-5-nitrophenyl)acetamide]  111.969%
45. C=CC(=O)NC1CS(=O)(=O)C1 [3-P18, N-(1,1-dioxo-1lambda6-thietan-3-yl)prop-2-enamide]  112.909%
46. CCC(=O)N1CCc2cc(C(=O)CCl)ccc21 [10-C22, 1-[5-(2-chloroacetyl)-2,3-dihydro-1H-indol-1-yl]propan-1-one]  119.54%
